# Sampled rows, rich in hits. Any-hit rate of the full collection: about 11%.
# Pf growth 48h: P. falciparum growth inhibition at 48 hours (one generation); 5.9% of 310,000 active; P. falciparum luciferase growth in erythrocytes, 48 h; Potency, µM (top dose mostly 28.7 µM), for the others: top-dose activity change, negative = inhibition, usual class: inhibitors; note: % is set by controls: 0 for no effect and ±100 for the full control effect
#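 Here the parasites carry a stable luciferase gene and grow inside erythrocytes in Albumax-based RPMI medium with compound for one erythrocytic cycle. Activity is scored as loss of luminescent signal.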
# NS1 inh: inhibitors of influenza NS1 protein function. Potency, µM (highest dose often 46.1 µM), without a hit: at the top dose activity, positive = more growth. 0.4% of 270,000 active; calls by dose curve; note: actives are rising curves; nearly all actives have a fitted effect of over 50% in size
#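 A cell-based growth assay was used: compounds that relieve NS1-induced slow growth of budding yeast raise OD600. Assay medium was yeast nitrogen base with ammonium sulphate and -URA supplement, pH 6.0, with 2% galactose.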
# Pf growth 96h: P. falciparum growth inhibition at 96 hours; P. falciparum luciferase reporter growth, 96 h; Potency, µM (titrated, usually from 28.7 µM), for inactives: top-dose activity change, negative = inhibition, most hits filed as inhibitors; 6.9% of 320,000 active; AID 504834; note: % is set by controls: 0 for no effect and ±100 for the full control effect
#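 Parasite growth measured via integrated firefly luciferase reporter in P. falciparum. Infected erythrocytes at 2% hematocrit, 0.05% parasitemia final were treated 96 hours at 37 C under 5% CO2, and luminescence was read.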
# Sm TGR block: blocks Schistosoma mansoni thioredoxin glutathione reductase; 3% of 360,000 active; AID 485364; purified TGR, DTNB reduction, TNB absorbance 405 nm; Q962Y6; Potency, µM (doses to about 114 µM), for inactives: at the highest dose activity change, negative = inhibition, actives largely listed as inhibitors; note: % is set by controls: 0 for no effect and ±100 for the full control effect; nearly all actives have a fitted effect of over 60% in size
#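 Kinetic colorimetric format: TGR-catalysed, NADPH-driven DTNB reduction monitored via TNB absorbance. Enzyme dispensed at 20 nM; compound exposure 15 min at room temperature before reaction start.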
# AMA1 RON2 block: disrupts binding of P. falciparum AMA1 to RON2. AID 720542. Potency, µM (series often up to 58.2 µM), for the others: at the highest dose activity change, negative = inhibition, usual class: inhibitors. 0.2% of 360,000 active. AlphaScreen AMA1-biotinylated RON2 peptide binding;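 note: 0% = vehicle wells and -100% = peptide control; nearly all actives have a fitted effect of over 45% in size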
#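 AMA1 (3D7) with his tag at 25 nM final met compounds first, then biotinylated RON2 peptide at 25 nM; detection used donor plus acceptor beads, 10 µg/mL apiece, read by AlphaScreen after 30 min at room temperature.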
# An asterisk follows results filed as active; ? = inconclusive; . = no result shown; [ ] = dose if it differs, or a comment. Unless noted, calls come from the whole dose curve; as a rule, active = well fitted curve in the direction sought with a large enough effect; inconclusive = small, poorly fitted or top-dose-only effect, or another doubt; inactive = no such curve, though single readings can be large; an effect the other way counts as inactive or inconclusive. Potency is the fitted concentration of half-maximal effect.
SMILES,Pf growth 48h,NS1 inh,Pf growth 96h,Sm TGR block,AMA1 RON2 block
COc1cc(/C=C(\C#N)C(=O)Nc2ccccn2)ccc1O,13%,0%,8%,14µM*,-17%
O=c1oc(/C=C/c2ccc([N+](=O)[O-])s2)nc2ccccc12,?,19%,0.083µM*,-19%,-1%
CCCCc1c(C)c(C#N)c2nc3ccccc3n2c1Nc1c(C)n(C)n(-c2ccccc2)c1=O,1.9µM*,-12%,2.1µM*,4%,0%
COc1ccccc1N(CC(=O)NC1CCCC1)S(=O)(=O)c1ccc(C)cc1,?,-24%,15%,-17%,7%
COc1ccccc1OCCn1c(COc2cc(C)ccc2C)nc2ccccc21,.,.,.,0%,.
CC(C)C(=O)N1CCN(c2ccccc2NC(=S)NC(=O)/C=C/c2ccco2)CC1,.,.,.,.,1%
COc1ccc(NS(=O)(=O)c2cc(NC(=O)C3CC3)ccc2N2CCOCC2)cc1,?,.,-25%,-7%,9%
CCOC(=O)N1CCN(c2ncnc3c2[nH]c2ccc(F)cc23)CC1,?,-2%,13µM*,1%,27%
COc1ccc([N+](=O)[O-])cc1-n1cnnn1,12%,-1%,1.5µM*,3%,10%
COC(=O)c1cc(-c2ccc(Cl)cc2Cl)n[nH]1,9%,.,192%,5%,-4%
c1ccc2c(c1)OCC(c1csc3ncnc(N4CCCC4)c13)O2 (stereo not given),.,-3%,9.3µM*,-5%,-6%
O=C(C1=C[C@H](c2csc3ccccc23)C[C@H](OCc2ccc(CO)cc2)O1)N1CCCCCCC1,.,.,.,.,-6%
COc1ccc(N2CCN(C(=O)c3cn(Cc4ccccc4)nc3-c3cccnc3)CC2)cc1,?,.,10µM*,2%,-4%
COc1ccc(CNCc2ccc(C(=O)O)s2)cc1,.,.,.,-26%,.
Cc1cc(-c2nnc(-c3cccc(Cl)c3)o2)no1,112%,0%,222%,10%,5%
COc1ccc(NC2=C(c3ccc(C(F)(F)F)cc3)C(=O)c3ccccc32)cc1,.,.,.,11%,.
COc1ccccc1OCC(=O)Nc1ccc(Cl)cc1,36%,-15%,34%,-5%,4%
O=C(Nc1ccc(Cl)cc1)c1ccc(CN2CCc3ccccc3C2)cc1,-4%,-7%,?,-1%,-6%
COc1cccc(NC(=O)CSc2ccc3nnc(CCNC(=O)c4ccccc4)n3n2)c1,-23%,-9%,10µM*,-2%,-3%
COc1ccc(S(=O)(=O)N2CCOCC2)cc1N(C)S(=O)(=O)c1ccc(C)cc1,-26%,-13%,30%,-12%,-8%
CS/C(=C\[N+](=O)[O-])Nc1ccccc1,4%,-9%,2%,0.25µM*,10%
Oc1cc2c(cc1C(c1ccc(Br)cc1)N1CCCC1)OCO2 (stereo not given),-16%,11%,-14%,0.71µM*,?
CCCN(C(=O)COc1cc(=O)n(CC)c2ccccc12)c1ccc(C(C)C)cc1,.,.,.,-12%,.
Cn1nc(C(C)(C)C)cc1C(=O)O,12%,1%,9.3µM*,-6%[57.1 µM],0%
CCn1c2c(c(=N)c3c1CCC3)CCCC2,0.52µM*,-1%,?,-1%,-7%
c1ccc(C2Nc3cccc4cccc(c34)N2)cc1,?,-18%,26%,8.9µM*,-11%
Cc1ccc(C)c(Cn2c(=O)c3c(nc4n3CCN4c3ccc(F)cc3)n(C)c2=O)c1,.,.,.,-13%,.
Cc1cccc(S(=O)(=O)N(C)C[C@H]2OCc3cnnn3CCCC(=O)N([C@H](C)CO)C[C@@H]2C)c1,.,.,.,.,12%
COc1ccc(C(=O)c2nccc3cc(OC)c(OC)cc23)cc1OC,1.2µM*,.,0.74µM*,?,6%[11.6 µM]
CCc1sc(C(C2C(=O)CC(C)(C)CC2=O)C2C(=O)CC(C)(C)CC2=O)cc1[N+](=O)[O-],7%,-2%,25%,4µM*,-1%
